Results filed as inconclusive are left out. Calls of active or inactive are those of the source. How the source made its calls: active means hit-call score of the fitted dose curve at least 0.9, where 1 is the maximum; inconclusive means response in the unintended direction; inactive means score below 0.9.
Assay: TOX21_p53_BLA_p2_viability: Viability Assessment in the Tox21 HCT-116 p53 Agonism Beta-lactamase Assay, Phase 2 (AID 2283591);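 further: compound exposure lasted 16 h at 37 °C; actives lower the ATP signal meaning cytotoxicity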
Excerpt: TOX21_p53_BLA_p2 is a cell-based, single-readout assay that uses HCT116, a human intestinal cell line, […] in a 1536-well plate.TOX21_p53_BLA_p2_viability is an assay readout measuring cellular ATP content and detected with CellTiter-Glo Luciferase-coupled ATP quantitation.TOX21_p53_BLA_p2_viability used a type of viability reporter where loss-of-signal activity can be used to understand changes in the cell viability. Furthermore, this assay endpoint can be referred to as a secondary readout, because this assay has produced multiple assay endpoints where this one serves a viability function. To generalize the intended target to other relatable targets, this assay endpoint is annotated to the cell cycle intended target family, where the subfamily is cytotoxicity.
Thawing Method: Place 14 mL of pre-warmed thaw medium into a 15 mL of conical tub. Remove the vial of cells to be thawed from liquid nitrogen and thaw rapidly by placing at 37C in a water bath with gentle agitation for 1-2 minutes. Decontaminate the vial by wiping with 70% ethanol before opening in a biological safety cabinet. Transfer the vial contents drop-wise into 14 mL of thaw medium in a sterile 15-mL conical tub. Centrifuge cells at 900 rpm for 4 minutes and resuspend in thaw medium. Transfer contents to the T75 tissue culture flask containing Thaw Medium and place flask in a humidified 37C/5% CO2 incubator. Switch to growth medium at first passage.Propagation Method: Aspirate medium, rinse once in DPBS, add 0.25% Trypsin/EDTA and swirl to coat the cell evenly. Add an equal volume of Growth Medium to inactivate Trypsin after 2-3 minutes incubation at 37C. Centrifuge cells at 900 rpm for 4 minutes and resuspend in growth medium. Cell should be passage or fed at least twice a week.Assay Protocol: Harvest cells from culture in growth medium and resuspend in assay medium. 2.2 Dispense 4000 cells/5 uL/well into 1536-well black/clear bottom plates using a Multidrop dispenser. After the cells were incubated at 37C for 5 hours, 23 nL of compounds dissolved in DMSO were transferred to the assay plate by a PinTool resulting in a 217-fold dilution. Incubate the plates for 16 hours at 37C, 5% CO2. Add 1 uL of 6X LiveBLAzer FRET B/G (CCF4-AM) Substrate Mixture to each well using a BioRAPTR dispenser and incubate the plates at room temperature for 2 hours. Measure fluorescence intensity at 460 and 530 nm emission and 405 nm excitation by an Envision detector. Data is expressed as the ratio of 460nm/530nm emissions. Add 4 uL of Cell-titer Glo to each well using BioRAPTR and incubate the plates at room temperature for […]. For cell viability readout that measures cytotoxicity, 4 ul/well of CellTiter-Glo reagent was added into the assay plates using a Flying Reagent Dispenser. After 30 min incubation at room temperature, the luminescence intensity in the plates was measured using a ViewLux plate reader.
With `CCCCC(CC)COC(=O)c1ccccc1C(=O)OCC(CC)CCCC` (stereo not given) the outcome was “inactive”.
With `CNC(=O)ON=CC(C)(C)SC` the outcome was “inactive”.
With `N#Cc1nn(-c2c(Cl)cc(C(F)(F)F)cc2Cl)c(N)c1S(=O)C(F)(F)F` (stereo not given) the outcome was “inactive”.
In the case of `CCOC(=O)CC(SP(=S)(OC)OC)C(=O)OCC` (stereo not given), the outcome is reported as “inactive”.
For `CN(C)C(=S)SSC(=S)N(C)C`, the outcome was “inactive”.
In the case of `COP(=S)(OC)Oc1nc(Cl)c(Cl)cc1Cl`, the outcome is reported as “inactive”.
In the case of `Cc1c(F)c(F)c(COC(=O)C2C(/C=C(\Cl)C(F)(F)F)C2(C)C)c(F)c1F` (stereo not given), the outcome is reported as “inactive”.
With `CC1=C(C(=O)Nc2ccccc2)SCCO1` the outcome was “inactive”.
For `CC(C)C1(C)N=C(c2nc3ccccc3cc2C(=O)O)NC1=O` (stereo not given), the outcome was “inactive”.
In the case of `O=C(O)COc1nc(Cl)c(Cl)cc1Cl`, the outcome is reported as “inactive”.
In the case of `C#CCOS(=O)OC1CCCCC1Oc1ccc(C(C)(C)C)cc1` (stereo not given), the outcome is reported as “inactive”.
With `C=CCC1=C(C)[C@@H](OC(=O)[C@@H]2[C@@H](C=C(C)C)C2(C)C)CC1=O` the outcome was “inactive”.
For `CCCC1COC(Cn2cncn2)(c2ccc(Cl)cc2Cl)O1` (stereo not given), the outcome was “inactive”.
In the case of `CC1COC(Cn2cncn2)(c2ccc(Oc3ccc(Cl)cc3)cc2Cl)O1` (stereo not given), the AC50 is reported as 78.7 µM (active).
With `Oc1ccccc1-c1ccccc1` the outcome was “inactive”.
For `Fc1ccc(Oc2ccnc3cc(Cl)cc(Cl)c23)cc1`, the outcome was “inactive”.
With `CCCCNC(=O)n1c(NC(=O)OC)nc2ccccc21` the outcome was “inactive”.
With `OC(c1ccc(Cl)cc1)(c1cncnc1)c1ccccc1Cl` (stereo not given) the outcome was “inactive”.
In the case of `CCON=C(CC)C1=C(O)CC(c2c(C)cc(C)cc2C)CC1=O` (stereo not given), the outcome is reported as “inactive”.
For `CCOc1cc(Oc2ccc(C(F)(F)F)cc2Cl)ccc1[N+](=O)[O-]`, the outcome was “inactive”.
In the case of `CC(C)Oc1cc(-n2nc(C(C)(C)C)oc2=O)c(Cl)cc1Cl`, the outcome is reported as “inactive”.
For `Cc1ccc(-c2c(Cl)nc(C#N)n2S(=O)(=O)N(C)C)cc1`, the AC50 was 68.9 µM (active).
For `N#CC(CCc1ccc(Cl)cc1)(Cn1cncn1)c1ccccc1` (stereo not given), the AC50 was 56 µM (active).
With `CO/C=C(/C(=O)OC)c1ccccc1Oc1cc(Oc2ccccc2C#N)ncn1` the outcome was “inactive”.
In the case of `CNC(=S)S`, the outcome is reported as “inactive”.
With `COP(N)(=O)SC` (stereo not given) the outcome was “inactive”.
In the case of `O=C(O)c1nc(Cl)ccc1Cl`, the outcome is reported as “inactive”.
For `C=CCC1=C(C)C(OC(=O)C2C(C=C(C)C)C2(C)C)CC1=O` (stereo not given), the outcome was “inactive”.
In the case of `CON(C)C(=O)Nc1ccc(Cl)c(Cl)c1`, the outcome is reported as “inactive”.
For `CCCCNC(=O)OCC#CI`, the outcome was “inactive”.
With `CCc1nn(C)c(C(=O)NCc2ccc(C(C)(C)C)cc2)c1Cl` the AC50 was 46.1 µM (active).
With `Cc1cc(Cl)ccc1OCC(=O)O` the outcome was “inactive”.
For `O=C(Nc1ccccc1)Nc1ccnc(Cl)c1`, the outcome was “inactive”.
For `COc1nc(C)nc(NC(=O)NS(=O)(=O)c2ccccc2Cl)n1`, the outcome was “inactive”.
In the case of `COc1ccc(C(c2ccc(OC)cc2)C(Cl)(Cl)Cl)cc1`, the outcome is reported as “inactive”.
In the case of `C=CC1(C)OC(=O)N(c2cc(Cl)cc(Cl)c2)C1=O` (stereo not given), the outcome is reported as “inactive”.
With `CCNc1nc(Cl)nc(NCC)n1` the outcome was “inactive”.
With `COC(=O)N(OC)c1ccccc1COc1ccn(-c2ccc(Cl)cc2)n1` the outcome was “inactive”.
With `CC(C)(C)c1ccc(CSc2cnn(C(C)(C)C)c(=O)c2Cl)cc1` the outcome was “inactive”.
In the case of `COc1cnc(OC)n2nc(NS(=O)(=O)c3c(OCC(F)F)cccc3C(F)(F)F)nc12`, the outcome is reported as “inactive”.

— PubChem BioAssay (EPA / NIEHS)
